AC50 and outcome data for four compounds are collected here from PubChem BioAssay (EPA / NIEHS).

Experiment [1] addresses PGR (gene 5241) (UniProt P06401). The experiment in a line: TOX21_PR_BLA_Followup_Antagonist_ratio: Tox21 HEK293 Progesterone Receptor (PR) Antagonism Beta-lactamase Follow-Up Assay, Ratio (AID 2283934). The procedure, abridged: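 PR-UAS-bla HEK293T cells, 3,000/well in 2% charcoal-stripped FBS, given compound plus 1nM R5020 agonist for 16 hr at 37C. Beta-lactamase FRET substrate 2 hours, ratio cleaved/uncleaved fluorescence; viability by CellTiter-Glo in same wells.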

Experiment [2] can be described thus: TOX21_PR_BLA_Followup_Agonist_viability: Viability Assessment in the Tox21 HEK293 Progesterone Receptor (PR) Agonism Beta-lactamase Follow-Up Assay (AID 2283935).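 Note: signal loss means lower viability so actives are cytotoxic.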 Put shortly:
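PR-UAS-bla HEK293T cells in 2% charcoal-stripped FBS medium, plated 6 hr before compound addition, exposed 16 hr at 37C. Viability read by CellTiter-Glo ATP luminescence after 30 min at room temperature, in the same wells as the beta-lactamase readout.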

Experiment [3] is described as follows: TOX21_PR_BLA_Followup_Antagonist_viability: Viability Assessment in the Tox21 HEK293 Progesterone Receptor (PR) Antagonism Beta-lactamase Follow-Up Assay (AID 2283936).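 Note: hits lower the luminescence signal meaning cytotoxicity.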 The procedure, abridged:
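PR-UAS-bla HEK293T cells (3,000/well, 2% charcoal-stripped FBS) given compound plus R5020 agonist, 16 h at 37C. CellTiter-Glo added after bla read, 30 min at room temperature; luminescence loss indicates cytotoxicity.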

Experiment [4] has as its target PGR (gene 5241) (UniProt P06401). Description: TOX21_PR_LUC_Followup_Antagonist: Tox21 HEK293 Progesterone Receptor (PR) Antagonism Luciferase Follow-Up Assay (AID 2283938).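 Note: curve fitted upward as signal gain over DMSO baseline despite antagonist label.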 The procedure, abridged: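 Luminescence from ONE-Glo reagent, measured after 30 min at room temperature, served as readout. Cells (HEK293 carrying PR-A-luc) had been treated 16 h at 37C with DMSO-dissolved compounds. Activity was fitted against DMSO controls.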

Experiment [5] in a line: TOX21_PR_LUC_Followup_Antagonist_viability: Viability Assessment in the Tox21 HEK293 Progesterone Receptor (PR) Antagonism Luciferase Follow-Up Assay (AID 2283940). Put shortly:
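HEK293-PR-A-luc cells kept in charcoal-stripped FBS medium were plated 5 h before compound addition, then exposed 16 h at 37C; viability read as cellular ATP by luciferase luminescence, loss of signal indicating cytotoxicity.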

The nature of experiment [6]: TOX21_PR_LUC_Followup_Agonist_viability: Viability Assessment in the Tox21 HEK293 Progesterone Receptor (PR) Agonism Luciferase Follow-Up Assay (AID 2283941).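 Note: loss of signal means cytotoxicity so actives lower viability.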 The procedure, abridged: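 HEK293-PR-A-luc cells, kept in 10% charcoal-stripped FBS medium, were treated with compounds for 16 h at 37C. Viability read as cellular ATP by luciferase-coupled luminescence; loss of signal indicates cytotoxicity.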

Experiment [7] in a line: CEETOX_H295R_ESTRONE_noMTC: CeeTox H295R High-throughput Steroidogenesis Assay for Estrone, maximum tolerated concentration (MTC) filtered results only (AID 2283921; active = hit-call score of the fitted dose curve at least 0.9, where 1 is the maximum; inactive = score below 0.9). Conditions: actives raise or lower the signal. The protocol:
CEETOX_H295R is a cell-based, multiplexed-readout assay that uses H295R, a human adrenal gland cell line, with measurements taken at 48 hours after chemical dosing in a 96-well plate.CEETOX_H295R_ESTRONE_noMTC is one of 12 assay component(s) measured or calculated from the CEETOX_H295R assay (11 hormones and 1 viability assay). It is designed to make measurements of hormone induction, a form of inducible reporter, as detected with absorbance signals by HPLC-MS-MS technology. The concentrations for these components have not been pre-filtered for the maximum tolerated concentration (MTC) based on the MTT assay (_noMTC).Data from the assay component CEETOX_H295R_ESTRONE_noMTC was analyzed into 1 assay endpoint. This assay endpoint, CEETOX_H295R_ESTRONE_noMTC, was analyzed with bidirectional fitting relative to DMSO as the negative control and baseline of activity. […]
Cell culture and media preparation procedures were conducted in accordance with OECD Test No. 456 guidelines, with minor modifications. […] For steroid quantification, media samples were shipped to OpAns, LLC (Durham, NC) on dry ice, and samples were thawed to room temperature prior to liquid-liquid extraction. […] Steroid hormones were separated by HPLC, eluted using a reverse phase C18 gradient with electrospray positive ionization, followed by quantification by tandem mass spectrometry (MS/MS). […]

Experiment [8] in a line: CEETOX_H295R_TESTO_noMTC: CeeTox H295R High-throughput Steroidogenesis Assay for Testosterone (TESTO), maximum tolerated concentration (MTC) filtered results only (AID 2283924; active = hit-call score of the fitted dose curve at least 0.9, where 1 is the maximum; inactive = score below 0.9). Conditions: actives raise or lower the signal. The procedure, abridged: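 H295R cells prestimulated 48 h with 10 uM forskolin, then exposed 48 h to chemicals in 0.1% DMSO final. Testosterone in medium quantified by MTBE extraction and HPLC-MS/MS; bidirectional fit versus DMSO, concentrations […] filtered by MTT-based maximum tolerated concentration.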

The target of experiment [9] is PGR (gene 5241) (UniProt P06401). Description: TOX21_PR_BLA_Followup_Agonist_ratio: Tox21 HEK293 Progesterone Receptor (PR) Agonism Beta-lactamase Follow-Up Assay, Ratio (AID 2283933). The procedure, abridged:
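PR-UAS-bla HEK293T cells in medium with 2% charcoal-stripped FBS were dosed after 6 h plating and incubated 16 h at 37C. LiveBLAzer FRET substrate was added for 2 h at room temperature. Cleaved/uncleaved substrate ratio fitted against DMSO; CellTiter-Glo viability run in the same wells.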

Experiment [10] has the same target. The experiment in a line: TOX21_PR_LUC_Followup_Agonist: Tox21 HEK293 Progesterone Receptor (PR) Agonism Luciferase Follow-Up Assay (AID 2283937; active = hit-call score of the fitted dose curve at least 0.9, where 1 is the maximum; inactive = score below 0.9). The procedure, abridged:
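HEK293-PR-A-luc cells, conditioned 5 days in 10% charcoal-stripped FBS medium, seeded 3,000/well for 5 h, then compound-treated 16 h at 37C. ONE-Glo luminescence read after 30 min at room temperature; gain of signal versus DMSO.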

Results filed as inconclusive are left out. Active and inactive are the calls of the source. Rule for the calls, unless noted: active = hit-call score of the fitted dose curve at least 0.9, where 1 is the maximum; inconclusive = response in the unintended direction; inactive = score below 0.9.

Chain of PGR (gene 5241) (P06401 whole entry, looked up): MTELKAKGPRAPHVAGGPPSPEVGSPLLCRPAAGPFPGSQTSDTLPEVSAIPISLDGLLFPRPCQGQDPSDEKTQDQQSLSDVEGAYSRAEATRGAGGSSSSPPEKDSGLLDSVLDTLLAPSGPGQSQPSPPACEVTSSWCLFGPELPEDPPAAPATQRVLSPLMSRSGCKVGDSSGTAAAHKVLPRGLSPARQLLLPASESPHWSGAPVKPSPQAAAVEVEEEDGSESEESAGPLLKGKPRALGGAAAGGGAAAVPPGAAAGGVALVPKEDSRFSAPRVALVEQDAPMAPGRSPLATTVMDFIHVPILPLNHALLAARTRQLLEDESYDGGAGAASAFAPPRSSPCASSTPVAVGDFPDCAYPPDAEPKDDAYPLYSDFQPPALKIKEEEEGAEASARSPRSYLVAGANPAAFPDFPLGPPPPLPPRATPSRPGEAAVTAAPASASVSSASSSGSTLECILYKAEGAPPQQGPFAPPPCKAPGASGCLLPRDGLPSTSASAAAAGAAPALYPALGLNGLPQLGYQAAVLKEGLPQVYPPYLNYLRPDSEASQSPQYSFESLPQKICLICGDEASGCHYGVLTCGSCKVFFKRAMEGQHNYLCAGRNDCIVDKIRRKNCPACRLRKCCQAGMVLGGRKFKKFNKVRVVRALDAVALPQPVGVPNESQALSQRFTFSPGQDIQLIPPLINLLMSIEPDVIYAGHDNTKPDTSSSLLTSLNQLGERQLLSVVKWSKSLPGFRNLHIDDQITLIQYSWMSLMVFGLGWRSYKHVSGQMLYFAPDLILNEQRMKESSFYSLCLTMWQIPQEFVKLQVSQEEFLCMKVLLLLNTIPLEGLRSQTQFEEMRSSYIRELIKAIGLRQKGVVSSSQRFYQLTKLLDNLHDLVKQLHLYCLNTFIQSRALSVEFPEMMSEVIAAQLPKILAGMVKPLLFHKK

Take `N#Cc1c[nH]cc1-c1cccc2c1OC(F)(F)O2`: the AC50 (as a rule, the midpoint of the concentration-response curve, whichever way the signal moves) was 2.42 µM (active) with PGR (gene 5241) [1] and 7.11 µM (active) with PGR (gene 5241) [4]. Moreover, the outcome in experiment [2], in experiment [3], in experiment [5] and in experiment [6] was inactive.

With `COC(=O)c1c(C(F)F)nc(C(F)(F)F)c(C2=NCCS2)c1CC(C)C`, the compound was called inactive in experiment [7] and in experiment [8].

For the compound `CCN(CC)C(=O)C(C)Oc1cccc2ccccc12` (stereo unspecified), in the experiment with PGR (gene 5241) [1], the AC50 was 28.4 µM (active). The result (in [2]; in experiment [3]; with PGR (gene 5241) [4]; in experiment [6]) was inactive.

For the compound `CC1(C)CCC(=Cc2ccc(Cl)cc2)C1(O)Cn1cncn1` (stereo unspecified), the outcome (in the experiment with PGR (gene 5241) [9]; in the experiment with PGR (gene 5241) [1]; in [2]; in [3]; with PGR (gene 5241) [10]; with PGR (gene 5241) [4]) was inactive. Further, the outcome in [5] and in experiment [6] was inactive.
